PubChem BioAssay (NCATS)
Inconclusive results are not listed. Active and inactive are the calls of the source. Unless noted, calls come from the whole dose curve; as a rule, active = well fitted cell-killing curve with a large enough effect; inconclusive = small, poorly fitted or top-dose-only effect; inactive = flat fitted curve, though single readings scatter.

Columns and labels:
[1] = Cell Viability - LYMP2-025 (AID 976); note: series mostly up to about 92 µM
Outline: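 CellTiter-Glo luminescence (cellular ATP) after 24 h compound exposure at 37 C; LYMP2-025 human lymphoblastoid cells, 2500/well, complete medium. Tetraoctylammonium bromide positive control. AC50 by Hill equation fit of qHTS concentration-response.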

[2] = Cell Viability - LYMP2-002 (AID 977); note: series mostly up to about 92 µM
Outline: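 In this qHTS viability screen, 2500 human lymphoblastoid cells per well receive compound for 24 hr at 37 C, and luciferase-based ATP luminescence gives the viability signal. Tetraoctylammonium bromide serves as positive control.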

[3] = Cell Viability - LYMP2-006 (AID 978);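 note: series mostly up to about 92 µM; cells exposed to compound for 24 hours; nearly all actives have a fitted effect of over 60% in size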
Outline: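 Human lymphoblastoid cells (LYMP2-006), 2500/well in complete medium, were treated with compound for 24 hr at 37 C. Cellular ATP was read by CellTiter-Glo luminescence after 30 min, and AC50 values came from Hill-equation fits of concentration-response data.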

[4] = Cell Viability - LYMP2-007 (AID 979);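 note: cells exposed to compound for 24 h before reading; nearly all actives have a fitted effect of over 60% in size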
Outline: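 qHTS cytotoxicity: 2500 cells/well, 5 hr 37 C settle, compound 24 hr 37 C, CellTiter-Glo 30 min RT, luminescence. Decrease in ATP = toxicity. AC50 by standard Hill equation; tetraoctylammonium bromide positive control.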

[5] = Cell Viability - LYMP2-008 (AID 980); note: nearly all actives have a fitted effect of over 60% in size
Outline: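 Luminescent ATP read-out (CellTiter-Glo, 30 min RT) after 24 hr compound exposure at 37 C of human lymphoblastoid cells in complete medium. Decrease in ATP taken as cytotoxicity; AC50 derived by standard Hill fit of qHTS concentration-response data.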

[6] = Cell Viability - LYMP2-010 (AID 981);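 note: cells exposed to compound for 24 hours at 37 °C; nearly all actives have a fitted effect of over 55% in size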
Outline: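 qHTS cytotoxicity, 1536-well: 2500 cells/well, 5 hr settle, 24 hr compound at 37 C, CellTiter-Glo 30 min RT, luminescence read. Decrease in ATP = toxicity; AC50 via standard Hill equation. Positive control tetraoctylammonium bromide.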

[7] = Cell Viability - LYMP2-012 (AID 982);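 note: cellular ATP by luciferase luminescence where a drop means cytotoxicity; cells exposed to compound for one day before reading; nearly all actives have a fitted effect of over 55% in size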
[8] = Cell Viability - LYMP2-014 (AID 983); note: series mostly up to about 92 µM; nearly all actives have a fitted effect of over 50% in size
Outline: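 2500 cells/well, 5 hr 37 C; cpd 24 hr 37 C, complete medium; CellTiter-Glo 30 min RT, luminescence; ATP loss = toxicity; AC50 via Hill eqn; tetraoctylammonium bromide positive control.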

[9] = Cell Viability - LYMP2-016 (AID 984);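 note: cells exposed to compound for 24 hours at 37 °C; nearly all actives have a fitted effect of over 55% in size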
Outline: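 Human lymphoblastoid LYMP2-016 cells, 2500 per well, treated with compounds for 24 h at 37 C. Viability read as intracellular ATP by CellTiter-Glo luminescence after 30 min at room temperature; AC50 from Hill fits of concentration-response.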

[10] = Cell Viability - LYMP2-018 (AID 985); note: nearly all actives have a fitted effect of over 50% in size
Outline: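 2500 cells/well; 5 hr 37 C; cmpd 24 hr 37 C, complete medium; CellTiter-Glo 30 min RT; luminescence. Tetraoctylammonium bromide positive control. AC50 via Hill fit.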

[11] = Cell Viability - LYMP2-020 (AID 986); note: series mostly up to about 92 µM; nearly all actives have a fitted effect of over 55% in size
Outline: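 qHTS, 2500 cells/well; 5 hr then 24 hr compound exposure, 37 C; CellTiter-Glo luminescence after 30 min RT; ATP decrease taken as cytotoxicity; AC50 via Hill equation; tetraoctylammonium bromide positive control.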

[12] = Cell Viability - LYMP2-022 (AID 987); note: nearly all actives have a fitted effect of over 55% in size
Outline: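 Luminescent ATP read-out (CellTiter-Glo, 30 min, RT) after 24 hr, 37 C compound exposure of 2500 human lymphoblastoid cells/well in complete medium. Cytotoxicity taken as concentration-dependent ATP loss; AC50 from standard Hill equation.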

[13] = Cell Viability - LYMP2-024 (AID 988); note: nearly all actives have a fitted effect of over 60% in size
Outline: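 ATP-based luminescence (CellTiter-Glo, 30 min RT) after 24 h compound exposure at 37 C of 2500 lymphoblastoid cells/well; decrease in ATP taken as cytotoxicity. qHTS concentration-response fitted to standard Hill equation for AC50.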

[14] = Cell Viability - LYMP2-026 (AID 989); note: nearly all actives have a fitted effect of over 50% in size
Outline: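 qHTS cytotoxicity: 2500 cells/well, 5 hr 37 C, compound 24 hr 37 C, CellTiter-Glo 30 min RT, luminescence. Tetraoctylammonium bromide positive control. AC50 via standard Hill fit.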

[15] = Cell Viability - LYMP1-002 - Assay at 24 hr (AID 993)
Outline: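 CellTiter-Glo luminescence (intracellular ATP) after 24 h compound exposure, 37 C, in LYMP1-002 human lymphoblastoid cells; decreased ATP taken as cytotoxicity. AC50 from standard Hill fit of concentration-response curves.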

[16] = Cell Viability - LYMP1-002 - Assay at 40 hr (AID 994); note: nearly all actives have a fitted effect of over 60% in size
Outline: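 qHTS cytotoxicity; 2500 cells/well, 5 hr 37 C settle, compound 40 hr 37 C. CellTiter-Glo, 30 min RT, luminescence (ATP). Concentration-response, Hill fit → AC50. Pos. ctrl tetraoctylammonium bromide.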

[17] = qHTS Assay for Identification of Small Molecule Inducers of Hypoxia Response (AID 2120; active = well fitted curve in the direction sought with a large enough effect in the signal ratio, with a control signal flat, not every such curve was filed as active; the % refers to the signal ratio)
Outline: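 Read-out: CCF4 FRET emission ratio 460nm/530nm (excitation 405nm), converted to %Activity, with AC50 fitted across a compound titration. ME-180 cells carried an HRE-driven beta-lactamase reporter; compound exposure 17 h, 37 degrees C.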

[18] = target: Estrogen receptor (Homo sapiens) (UniProt P03372); assay: qHTS assay for small molecule antagonists of estrogen receptor alpha signaling (AID 588513; active = well fitted curve in the direction sought with a large enough effect in the signal ratio, with a control signal flat, not every such curve was filed as active; the % refers to the signal ratio)
Outline: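 ER-alpha-UAS-bla GripTite HEK 293 cells in 2% charcoal/dextran-treated FBS medium; compounds titrated (1:2, duplicate), then stimulated with 0.5 nM 17-beta-estradiol for 18 h at 37C. CCF4 beta-lactamase fluorescence; Hill-fit IC50 and efficacy.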

[19] = target: Estrogen receptor (Homo sapiens) (UniProt P03372); assay: qHTS assay for small molecule agonists of estrogen receptor alpha signaling (AID 588514; calls by dose curve; note: nearly all actives have a fitted effect of over 70% in size)
Outline: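 Read-out: CCF4 fluorescence from a beta-lactamase reporter in ER-alpha-UAS-bla HEK 293 cells after 18 hrs of compound exposure at 37 C. Normalized to 20 nM 17-beta-estradiol (100%) and DMSO (0%).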

Measured: Potency

Chain of Estrogen receptor (Homo sapiens) (P03372 whole entry, looked up): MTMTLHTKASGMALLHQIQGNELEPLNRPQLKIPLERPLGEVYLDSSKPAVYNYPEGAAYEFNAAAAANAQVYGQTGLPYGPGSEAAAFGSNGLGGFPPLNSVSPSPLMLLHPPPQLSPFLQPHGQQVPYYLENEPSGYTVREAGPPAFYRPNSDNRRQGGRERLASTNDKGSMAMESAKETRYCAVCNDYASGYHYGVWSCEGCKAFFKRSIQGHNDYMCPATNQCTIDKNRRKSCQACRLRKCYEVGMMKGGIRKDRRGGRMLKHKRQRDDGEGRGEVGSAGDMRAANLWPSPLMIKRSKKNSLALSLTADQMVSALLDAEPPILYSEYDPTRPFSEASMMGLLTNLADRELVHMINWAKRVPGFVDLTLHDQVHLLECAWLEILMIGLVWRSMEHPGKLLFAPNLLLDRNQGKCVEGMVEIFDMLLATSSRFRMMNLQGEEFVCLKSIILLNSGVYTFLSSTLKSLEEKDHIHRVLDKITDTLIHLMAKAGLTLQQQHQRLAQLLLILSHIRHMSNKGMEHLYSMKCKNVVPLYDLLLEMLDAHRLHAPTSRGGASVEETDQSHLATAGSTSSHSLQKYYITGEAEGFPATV

O=C(O[C@@H](C(=O)O)[C@@H](OC(=O)c1ccccc1)C(=O)O)c1ccccc1
inactive: [1] | [2] | [3] | [4] | [5] | [6] | [7] | [8] | [9] | [10] | [11] | [12] | [13] | [14] | [15] | [16] | [17] | [18] | [19]

CCCCC(CC)COC(=O)CCCCC(=O)OCC(CC)CCCC (stereo not drawn)
inactive: [1] | [2] | [3] | [4] | [5] | [6] | [7] | [8] | [9] | [10] | [11] | [12] | [13] | [14] | [16] | [17] | [18] | [19]

Nc1nc2ccccc2[nH]1
inactive: [1] | [2] | [3] | [4] | [5] | [6] | [7] | [8] | [9] | [10] | [11] | [12] | [13] | [14] | [15] | [16] | [17] | [18] | [19]

O=C(Cl)c1cccc([N+](=O)[O-])c1
inactive: [1] | [2] | [3] | [4] | [5] | [6] | [7] | [8] | [9] | [10] | [11] | [12] | [13] | [14] | [15] | [16] | [17] | [18] | [19]

CCCCC(C=O)CC (stereo not drawn)
inactive: [1] | [2] | [3] | [4] | [5] | [6] | [7] | [8] | [9] | [10] | [11] | [12] | [13] | [14] | [15] | [16] | [17] | [18] | [19]

COC(=O)CCC(=O)OC
inactive: [1] | [2] | [3] | [4] | [5] | [6] | [7] | [8] | [9] | [10] | [11] | [12] | [13] | [14] | [15] | [16] | [17] | [18] | [19]

O=C(Cl)c1c(Cl)cccc1Cl
inactive: [1] | [2] | [3] | [4] | [5] | [6] | [7] | [8] | [9] | [10] | [11] | [12] | [13] | [15] | [16] | [17] | [18] | [19]

O=C(O)c1cc(Cl)cc(Cl)c1
inactive: [1] | [2] | [3] | [4] | [5] | [6] | [7] | [8] | [9] | [10] | [11] | [12] | [13] | [14] | [15] | [16] | [17] | [18] | [19]

CCCCCCCCCCCCC1CO1 (stereo not drawn)
inactive: [1] | [2] | [3] | [4] | [5] | [6] | [7] | [8] | [9] | [10] | [11] | [12] | [13] | [14] | [16] | [17] | [18] | [19]

CCC(C)(C)OC
inactive: [1] | [2] | [3] | [4] | [5] | [6] | [7] | [8] | [9] | [10] | [11] | [12] | [13] | [14] | [15] | [16] | [17] | [18] | [19]

Nc1ccc([N+](=O)[O-])c(N)c1
inactive: [1] | [2] | [3] | [4] | [5] | [6] | [7] | [8] | [9] | [10] | [11] | [12] | [13] | [14] | [15] | [16] | [17] | [18] | [19]

O=C1CCC(=O)O1
inactive: [1] | [2] | [3] | [4] | [5] | [6] | [7] | [8] | [9] | [10] | [11] | [12] | [13] | [15] | [16] | [17] | [18] | [19]

Cc1ccccc1C=O
inactive: [1] | [2] | [3] | [4] | [5] | [6] | [7] | [8] | [9] | [10] | [11] | [12] | [13] | [14] | [15] | [16] | [17] | [18] | [19]

Clc1cc(Cl)cc(Cl)c1
inactive: [1] | [2] | [3] | [4] | [5] | [6] | [7] | [8] | [9] | [10] | [11] | [12] | [13] | [15] | [16] | [17] | [18] | [19]

C=CCOC(=O)COCCC(C)C
inactive: [1] | [2] | [3] | [4] | [5] | [6] | [7] | [8] | [9] | [10] | [11] | [12] | [13] | [15] | [16] | [17] | [18] | [19]

CC/C=C/C#N
inactive: [1] | [2] | [3] | [4] | [5] | [6] | [7] | [8] | [9] | [10] | [11] | [12] | [13] | [14] | [15] | [16] | [17] | [18] | [19]
